The source of these data is PubChem BioAssay.

A short description of experiment [1]: inhibitors of TNFa-induced NFkB p65 translocation, primary screen, imaging, HUVEC, MLSMR starter and 10KST1 sets (AID 438;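 active means inhibition above 20% together with a positive visual image hit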;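 further: compound added about 3h40 before a 20 min TNFalpha stimulation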;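 on inhibition: signal is the nuclear over cytoplasmic p65 intensity ratio per well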). As to conditions: HUVEC TNFa-induced p65 nuclear translocation; cell count: measured here: nuclei count (cytotoxicity indicator), at 2.08 µM; inhibition: at 2 µM, stronger effect = higher value, 0% TNFa-plus-vehicle, 100% no-TNFa wells.
The nature of experiment [2]: inhibitors of mutant huntingtin aggregation, primary screen, imaging, exon1htt(103Q)mCFP cells, high-content imaging (AID 483;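 active means visual image review flags a hit and inhibition of aggregation exceeds 20%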;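 further: compound exposure lasted 3 days before fixation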;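 on nuclei count: percent of the per-plate median nuclei count of sample wells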). The note with it: exon1htt(103Q)mCFP cell line, aggregate imaging, at 2 µM; inhibition of aggregation: stronger effect = higher value; nuclei count: measured here: cell count, toxicity.
Experiment [3] in a line: inhibitors of E-selectin induction by TNFa, primary screen, imaging, HUVEC, immunofluorescence, MLSMR starter and 10KST1 sets (AID 487;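 active means visually confirmed hit in the image check and inhibition above 20%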;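 on inhibition: signal is fraction of cell area covered by stained E-selectin grains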;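 on nuclei count: 100% = median nuclei count of all wells on the same plate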). As to conditions: HUVEC TNFalpha-induced E-selectin immunofluorescence imaging, at 2 µM; inhibition: stronger effect = higher value; nuclei count: measured here: cell number, toxicity.
Experiment [4] deals with Voltage-gated potassium channel subunit beta-2 (Rattus norvegicus) (UniProt P62483). The experiment is described as follows: KvBeta enzyme negative modulators, primary screen, biochemical, NADPH fluorescence (AID 622;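 active means fluorescence slope higher than the sample average by over 3 SD, cut at about -0.22 in these data, passing the limit was not always enough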;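 further: slope of raw intensity against log time taken from 70 to 1610 s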). The note with it: recombinant KvBeta, 4-cyanobenzaldehyde reduction, at 10 µM, stronger effect = higher value.
Experiment [5] shares this target. The experiment is described as follows: KvBeta positive modulators, primary screen, biochemical, NADPH fluorescence (AID 623).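 Further: fluorescence intensity change per second fitted from 20 to 320 s.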 The note with it: Recombinant KvBeta, NADPH fluorescence decrease slope, 10 min; at 10 µM; stronger effect = lower value.
The target in experiment [6] is Alpha-2C adrenergic receptor (Homo sapiens) (UniProt P18825). In words: modulators of alpha2C/GIRK thallium flux, primary screen, cell-based, HEK293 alpha2C/GIRK1/2 (AID 624;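 active means fluorescence slope after compound addition differing from the mean of all screened samples at 99.7% confidence, in either direction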;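 further: slope of fluorescence ratio to pre-addition baseline per second over 15 to 24 s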). As to conditions: thallium flux BTC fluorescence, at 10 µM, actives lie on both sides.
Experiment [7] in a line: inhibitors of Sendai virus-induced IRF3 signaling, primary screen, TLR/RLR signaling modifier project, cell-based, Sendai virus stimulus, luciferase, 10K MLSCN set (AID 602276;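 active means inhibition at or above 50% at 10 µM; inactive means inhibition below 50%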;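 further: firefly luciferase from ISG56 promoter only with Renilla not read in this screen; 0% = Sendai virus plus DMSO and 100% = medium plus DMSO without virus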). The note with it: HEK293 RL24 IRF3 luciferase reporter, at 10 µM, stronger effect = higher value.
A short description of experiment [8]: inhibitors of poly I:C-induced TLR3 signaling, primary screen, cell-based, poly I:C stimulus, luciferase, 10K MLSCN set (AID 602277;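 active means inhibition of the reporter signal at or above 50%; inactive means inhibition below 50%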). As to conditions: HEK293-TLR3 RL24 IRF3 luciferase reporter, at 10 µM, stronger effect = higher value.

Activity calls are given as the source filed them.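 How the source made its calls, unless noted: active means NADPH fluorescence slope more negative than the mean of all samples by about 3 SD, 99.7% confidence; inactive means the rest.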

Alpha-2C adrenergic receptor (Homo sapiens), sequence (P18825 whole entry, looked up): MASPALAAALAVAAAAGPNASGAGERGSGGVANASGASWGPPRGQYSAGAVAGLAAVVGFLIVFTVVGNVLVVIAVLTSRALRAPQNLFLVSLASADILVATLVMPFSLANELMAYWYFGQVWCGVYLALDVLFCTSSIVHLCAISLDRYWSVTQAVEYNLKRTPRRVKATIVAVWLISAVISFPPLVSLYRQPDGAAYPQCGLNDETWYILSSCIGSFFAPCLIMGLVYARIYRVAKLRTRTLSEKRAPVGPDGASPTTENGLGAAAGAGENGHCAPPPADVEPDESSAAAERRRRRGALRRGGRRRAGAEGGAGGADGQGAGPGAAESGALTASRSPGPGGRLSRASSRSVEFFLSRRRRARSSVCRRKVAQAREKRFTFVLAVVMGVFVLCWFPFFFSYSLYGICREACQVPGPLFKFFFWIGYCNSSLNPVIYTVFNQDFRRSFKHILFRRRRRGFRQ
Voltage-gated potassium channel subunit beta-2 (Rattus norvegicus), sequence (P62483 whole entry, looked up): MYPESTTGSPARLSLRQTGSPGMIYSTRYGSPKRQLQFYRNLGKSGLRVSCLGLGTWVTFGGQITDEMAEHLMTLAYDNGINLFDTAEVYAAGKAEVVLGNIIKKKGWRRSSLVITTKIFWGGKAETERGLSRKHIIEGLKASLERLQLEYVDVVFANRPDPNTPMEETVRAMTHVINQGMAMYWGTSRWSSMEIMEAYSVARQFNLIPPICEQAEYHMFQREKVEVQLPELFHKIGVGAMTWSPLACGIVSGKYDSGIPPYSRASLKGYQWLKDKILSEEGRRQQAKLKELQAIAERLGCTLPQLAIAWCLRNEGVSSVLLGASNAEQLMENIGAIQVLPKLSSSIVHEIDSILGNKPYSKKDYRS

Regarding `Cc1csc(NC(=O)CCCSc2nc3ccccc3s2)n1`, in experiment [1], the cell count is 387. Moreover, the inhibition in experiment [1] was 0.9% (inactive); in experiment [3], -33.8% (inactive); in experiment [7], 23.5% (inactive); in experiment [8] it was 26.7% (inactive). In addition, in experiment [2], the inhibition of aggregation is 0.5% (inactive). For the same molecule, the nuclei count stood at 97.4% in experiment [2] and 110% in experiment [3]. Also, the fluorescence slope in experiment [4] is -0.594 (inactive). The NADPH fluorescence slope in experiment [5] was -2.4e-05 (inactive). Also, in experiment [6], the slope is 0.00267 (inactive).

For `O=C(NC1CCCC1)C1CC1c1ccccc1` (stereo not drawn), in experiment [1], the cell count worked out at 516. Moreover, the inhibition in experiment [1] is -4.3% (inactive); in experiment [3], 26.9% (inactive); in experiment [7], 8.1% (inactive); in experiment [8], 8.52% (inactive). Also, the inhibition of aggregation in experiment [2] is -5.1% (inactive). Also, the nuclei count worked out at 99.7% in experiment [2] and 78.4% in experiment [3]. Besides, the fluorescence slope in experiment [4] is -0.617 (inactive). Further, in experiment [5], the NADPH fluorescence slope is -1.4e-05 (inactive). Moreover, the slope in experiment [6] was 0.00431 (inactive).

For the molecule `Cc1cc(N2CCC3(CC2)OCCO3)n2nc(C)c(-c3ccc(Cl)cc3)c2n1`, in experiment [1], the cell count is 495. Further, the inhibition in experiment [1] is -19.7% (inactive); in experiment [3], -11.4% (inactive); in experiment [7] it was 12.3% (inactive); in experiment [8], 12.1% (inactive). The inhibition of aggregation in experiment [2] is -48.2% (inactive). Moreover, the nuclei count in experiment [2] worked out at 61.2%; in experiment [3] it was 94.7%. Also, the fluorescence slope in experiment [4] is -0.544 (inactive). In addition, the NADPH fluorescence slope in experiment [5] is 7.5e-07 (inactive). Further, the slope in experiment [6] was 0.00741 (inactive).

`Cc1ccc(C)c(NC(=O)CSc2nnc(-c3ccccc3)o2)c1`: the cell count in experiment [1] was found to be 613. The inhibition in experiment [1] was -6% (inactive); in experiment [3] it was -45.1% (inactive); in experiment [7], 10% (inactive); in experiment [8], 29.3% (inactive). Further, the inhibition of aggregation in experiment [2] was 18.9% (inactive). The nuclei count is 89.2% in experiment [2] and 104% in experiment [3]. Also, the fluorescence slope in experiment [4] was -0.543 (inactive). The NADPH fluorescence slope in experiment [5] was 8.3e-06 (inactive). Moreover, the slope in experiment [6] was 0.00712 (inactive).

For the molecule `CCOC(=O)C1CCN(Cc2c(O)ccc3ccccc23)CC1`, the cell count in experiment [1] came to 596. Moreover, the inhibition in experiment [1] was -3% (inactive); in experiment [3], -41.8% (inactive); in experiment [7] it was 25.4% (inactive); in experiment [8], 33.8% (inactive). Also, the inhibition of aggregation in experiment [2] was 3.7% (inactive). Further, the nuclei count in experiment [2] was found to be 109%; in experiment [3], 124%. Also, the fluorescence slope in experiment [4] is -0.5 (inactive). Besides, in experiment [5], the NADPH fluorescence slope is -7.8e-05 (inactive). Besides, the slope in experiment [6] is 0.00484 (inactive).

Consider `Cn1cccc1Cc1nnc(SCC(=O)NCc2ccc(F)cc2)n1-c1ccc(F)cc1`, for which the cell count in experiment [1] turned out to be 767. In addition, the inhibition in experiment [1] is -7.4% (inactive); in experiment [3], -56.2% (inactive); in experiment [7], -4.39% (inactive); in experiment [8], 9.66% (inactive). Further, the inhibition of aggregation in experiment [2] is 20% (inactive). In addition, the nuclei count in experiment [2] was found to be 139%; in experiment [3], 116%. Further, the fluorescence slope in experiment [4] was -0.579 (inactive). Further, the NADPH fluorescence slope in experiment [5] was 8.6e-06 (inactive). In addition, the slope in experiment [6] was 0.00663 (inactive).

Turning to `O=C(O)c1cccn2c(=O)c3ccccc3nc12`, the cell count in experiment [1] came to 799. Further, the inhibition was -2.3% (inactive) in experiment [1], -19.6% (inactive) in experiment [3], 8.6% (inactive) in experiment [7] and 6.83% (inactive) in experiment [8]. For the same molecule, in experiment [2], the inhibition of aggregation is -14.1% (inactive). The nuclei count in experiment [2] was determined as 84.3%; in experiment [3] it was 126%. Besides, the fluorescence slope in experiment [4] is -0.313 (inactive). The NADPH fluorescence slope in experiment [5] was -2.6e-05 (inactive). Further, the slope in experiment [6] was 0.0061 (inactive).

In the case of `COc1ccc(-c2cc(O)cc(O)c2)cc1`, in experiment [1], the cell count was determined as 397. For the same molecule, the inhibition was -10.3% (inactive) in experiment [1], -25% (inactive) in experiment [3], -15.5% (inactive) in experiment [7] and -88.2% (inactive) in experiment [8]. Besides, in experiment [2], the inhibition of aggregation is -11% (inactive). Moreover, the results for the nuclei count in experiment [2] and in experiment [3] were 103% and 98.8%, respectively. Besides, the fluorescence slope in experiment [4] is -0.49 (inactive). The NADPH fluorescence slope in experiment [5] is -7.1e-05 (inactive). Moreover, the slope in experiment [6] is 0.00555 (inactive).

Regarding `OC(COc1ccccc1)CN1C2=NCCCN2c2ccccc21` (stereo not drawn), the cell count in experiment [1] is 295. For the same molecule, the inhibition in experiment [1] is 1.6% (inactive); in experiment [3], 5.3% (inactive); in experiment [7], 20% (inactive); in experiment [8], 30.6% (inactive). For the same molecule, the inhibition of aggregation in experiment [2] was -3.1% (inactive). Further, the nuclei count was determined as 81.2% in experiment [2] and 79.2% in experiment [3]. Further, in experiment [4], the fluorescence slope was -0.608 (inactive). Also, the NADPH fluorescence slope in experiment [5] is -4.2e-06 (inactive). Also, the slope in experiment [6] is 0.00402 (inactive).

On to `COC(=O)c1ccc2c(c1)C(=O)N(C1CCCCC1)C2=O`, for which the cell count in experiment [1] turned out to be 338. For the same molecule, the inhibition in experiment [1] was 2.1% (inactive); in experiment [3], -9.6% (inactive); in experiment [7], 14.7% (inactive); in experiment [8], 13.8% (inactive). In addition, the inhibition of aggregation in experiment [2] is -2.4% (inactive). Also, the nuclei count in experiment [2] was determined as 107%; in experiment [3], 96.9%. In addition, the fluorescence slope in experiment [4] was -0.443 (inactive). For the same molecule, in experiment [5], the NADPH fluorescence slope is -3.4e-05 (inactive). In addition, the slope in experiment [6] was 0.00524 (inactive).

Take `Cc1ccccc1OCCCN1C(=O)C(=O)c2cccc(C)c21`: the cell count in experiment [1] stood at 833. In addition, the inhibition in experiment [1] is 3.7% (inactive); in experiment [3], -81.4% (inactive); in experiment [7] it was 5.45% (inactive); in experiment [8] it was -4.08% (inactive). In experiment [2], the inhibition of aggregation is 5% (inactive). The nuclei count in experiment [2] stood at 108%; in experiment [3] it was 113%. Besides, in experiment [4], the fluorescence slope was -0.575 (inactive). The NADPH fluorescence slope in experiment [5] is -5e-05 (inactive). The slope in experiment [6] was 0.00604 (inactive).

For `CC(NC(=O)c1cn(C)c2ccc(S(=O)(=O)N3CCCC3)cc2c1=O)c1ccc2c(c1)OCCO2` (stereo not drawn), in experiment [1], the cell count stood at 766. Further, the inhibition in experiment [1] was 0% (inactive); in experiment [3], 3.8% (inactive); in experiment [7] it was -4.57% (inactive); in experiment [8], 17% (inactive). The inhibition of aggregation in experiment [2] was 5.6% (inactive). For the same molecule, the nuclei count in experiment [2] worked out at 98.3%; in experiment [3], 103%. The fluorescence slope in experiment [4] was -0.483 (inactive). The NADPH fluorescence slope in experiment [5] was -0.000101 (inactive). Moreover, the slope in experiment [6] was 0.00703 (inactive).

On to `Cc1cc(NC(=O)COc2cccc(Oc3ccccc3)c2)no1`, for which, in experiment [1], the cell count came to 327. The inhibition in experiment [1] was -0.9% (inactive); in experiment [3] it was -61% (inactive); in experiment [7], 10.8% (inactive); in experiment [8], 30.5% (inactive). Moreover, the inhibition of aggregation in experiment [2] was -11.4% (inactive). The values for the nuclei count in experiment [2] and in experiment [3] were 80.8% and 106%, respectively. Further, the fluorescence slope in experiment [4] was -0.375 (inactive). For the same molecule, the NADPH fluorescence slope in experiment [5] is -7.6e-05 (inactive). The slope in experiment [6] was 0.0048 (inactive).
